TLR9-MyD88 inh – inhibitors of human TLR9-MyD88 binding | Q9NR96+Q99836 | CHO BLA complementation TLR9-MyD88, CCF4 FRET ratio | inhibition, % at 4.98 µM | hit rate 0.21% among 340,000 | AID 504734;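 active means inhibition above the mean over all tested compounds plus 3 SD, cut at about 21% in these data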;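 further: 0% = DMSO only wells and 100% = clavulanate BLA inhibitor control wells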
rCAG binder – binds r(CAG) RNA repeats; inhibition, % at 3 µM; r(CAG) RNA repeat, TO-PRO-1 dye displacement fluorescence; hit rate 1.3% among 370,000;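 active means inhibition above the plate cutoff, the mean of all test compounds on that plate plus 3 SD, cut at about 35% in these data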;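 further: 0% = DMSO alone and 100% = 100 µM mitoxantrone as full dye displacement; higher means more dye released from RNA so lower well fluorescence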
PRMT1 FP inh – blocks human protein arginine methyltransferase 1; Q99873; recombinant PRMT1, activity-based probe fluorescence polarization; inhibition, % at 2.79 µM; hit rate 1.3% among 370,000; AID 652257;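 active means inhibition above about 21% made by adding two undisclosed values, limit read from the data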
TLR4-MyD88 BLA – blocks binding of human TLR4 to MyD88 | O00206+Q99836 | HeLa CL3-4 TLR4/MyD88 BLA complementation, FRET ratio | inhibition, % at 8.4 µM | hit rate 0.18% among 200,000 | AID 861; in the data active means inhibition above about 25%;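 further: 0% = vehicle and 100% = reference inhibitor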
NOD2-RIPK2 inh – NOD2-RIPK2 protein interaction inhibition | O43353 | CHO BLA complementation NOD2-RIPK2, CCF4 ratio | inhibition, % at 4.98 µM | hit rate 0.38% among 360,000 | AID 624267; in the data active means inhibition above about 21%;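 further: 0% = vehicle only and 100% = reference blocker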
Target sequence (O43353 whole entry, looked up): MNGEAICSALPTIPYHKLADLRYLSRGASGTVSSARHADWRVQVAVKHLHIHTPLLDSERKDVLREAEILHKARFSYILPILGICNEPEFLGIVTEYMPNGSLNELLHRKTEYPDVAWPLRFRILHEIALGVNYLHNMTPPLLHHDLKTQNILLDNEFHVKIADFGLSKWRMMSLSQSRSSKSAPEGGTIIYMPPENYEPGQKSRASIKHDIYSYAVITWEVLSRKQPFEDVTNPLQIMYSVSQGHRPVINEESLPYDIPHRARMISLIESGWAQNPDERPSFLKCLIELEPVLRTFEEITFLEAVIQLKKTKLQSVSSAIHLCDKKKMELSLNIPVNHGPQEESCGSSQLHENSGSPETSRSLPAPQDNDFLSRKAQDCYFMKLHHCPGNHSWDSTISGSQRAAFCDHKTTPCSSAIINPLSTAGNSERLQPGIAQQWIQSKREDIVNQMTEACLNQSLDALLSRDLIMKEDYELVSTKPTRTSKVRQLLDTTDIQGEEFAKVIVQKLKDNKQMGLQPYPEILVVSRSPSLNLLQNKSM
ABHD5-PLIN5 inh – inhibitors of human ABHD5-perilipin-5 interaction. Q00G26+Q8WTS1. Split G. princeps luciferase complementation, luminescence, 4 h. inhibition, % at 4 µM. hit rate 0.78% among 360,000. AID 602281;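 active means inhibition above the mean inhibition across every tested compound plus 3 SD, cut at about 22% in these data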;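 further: 0% = DMSO only wells and the 100% control is not disclosed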
rCAG bind conf – r(CAG) RNA repeat binding, confirmation; shares compounds with rCAG binder; TO-PRO-1 dye displacement fluorescence; AID 652065; hit rate 70% among 4,300; inhibition, % at 3 µM;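 active means inhibition above a per-plate cutoff, the mean inhibition of sample wells plus 3 SD, cut at about 35% in these data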;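 further: loss of TO-PRO-1 fluorescence as compound displaces dye from 1x1 AA loop RNA; 0% = DMSO only wells and 100% = 100 µM mitoxantrone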
DNA CAG counter – counter-screen for rCAG RNA binders: DNA CAG dye complex inhibitors; shares compounds with rCAG binder; d(CAG) DNA oligo TO-PRO-1 dye displacement, fluorescence; inhibition, % at 3 µM; hit rate 94% among 4,300; AID 652068;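 active means inhibition above its plate's cutoff, the mean test-well inhibition plus 3 SD, cut at about 4.8% in these data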;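 further: 0% = DNA dye mix with DMSO and 100% = 100 µM mitoxantrone; hits displace the dye from DNA and so lower well fluorescence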
dCAG dye DR – counter-screen for rCAG binders: inhibitors of DNA CAG TO-PRO-1 complex; shares compounds with rCAG binder; DNA CAG/GTC duplex TO-PRO-1 dye displacement fluorescence; IC50, µM; hit rate 20% among 250; in the data active means IC50 below about 10 µM
* = called active by the depositor; i = inactive; · = no result shown. Shown are actives, neighbours in structure and some others; about 3.3% of the full set was active somewhere.

SMILES	TLR9-MyD88 inh	rCAG binder	PRMT1 FP inh	TLR4-MyD88 BLA	NOD2-RIPK2 inh	ABHD5-PLIN5 inh	rCAG bind conf	DNA CAG counter	others
Nc1ccc2ccccc2c1C(=O)c1ccccc1	-16	1	4	·	-17	-2	·	·
O=c1[nH]c(C2CCN(S(=O)(=O)c3ccc(S(=O)(=O)NC4CC4)cc3)CC2)nc2c1nnn2Cc1ccccc1	-10	13	-1	·	-9	3	·	·
COc1ccc(N(CC(=O)Nc2cccc(C(F)(F)F)c2)S(=O)(=O)c2c(C)[nH]c(=O)[nH]c2=O)cc1	3	37*	1	·	-1	0	33	8.3*
CCCn1nc(NS(=O)(=O)c2cccc3nonc23)c2cc3cccc(C)c3nc21	-10	85*	1	·	-1	-14	78*	41*
Cc1cc(NS(=O)(=O)c2ccc(Nc3nc(-c4ccc(C)c(C)c4)cs3)cc2)no1	-2	88*	6	-10	-4	-10	84*	55*
Cc1ccccc1C(=O)Nc1cccc(C(=O)N/N=C/c2cc(Cl)cc([N+](=O)[O-])c2O)c1	5	87*	2	5	-3	4	73*	36*
C[C@H](O)[C@@H]1C(=O)N2CCc3c([nH]c4c(-c5ccccc5)cccc34)[C@@H]2C[C@@H]1N(C)C(=O)/C=C/c1ccccc1	·	5	-3	·	·	·	·	·
COc1ccc(CC(N)c2csc(NC(=O)Nc3ccc(F)cc3)n2)cc1 (centres undefined)	·	43*	-3	·	2	-10	21	9.5*
N#C/C(=N\Nc1ccc(F)cc1)C(=O)C1CC1	·	0	-2	·	-16	0	·	·
COc1ccc(C)cc1S(=O)(=O)NCCN1CCOCC1	-11	0	0	·	-3	-8	·	·
Cc1ccc(C2c3[nH]c4ccccc4c3C[C@H]3C(=O)N(c4ccccc4C(=O)N4CCC[C@@H]4C(=O)O)C(=O)N23)cc1 (some centres undefined)	-9	39*	-4	·	3	-8	57*	19*
CC[C@H](CCCc1ccc(OC)cc1)CCC(=O)N(c1ccccc1)c1ccccc1	·	7	-1	·	·	·	·	·
O=C(NCC(c1ccccc1)c1ccccc1)[C@H](Cc1ccccc1)NC1(C(=O)NC2CCCCC2)CCCC1	·	·	-3	·	·	·	·	·
Cn1c(=O)c2c(-c3ccccc3)n(-c3cc(Cl)c([N+](=O)[O-])cc3O)cc2n(C)c1=O	·	43*	5	·	-6	-9	42*	11*
CN1C(=O)[C@@]2(C3=C(CCCC3=O)OC3=C2C(=O)CC(C)(C)C3)c2ccccc21	·	3	-1	·	·	·	·	·
O=C(Cc1ccc(Cl)cc1)Nc1ccc(S(=O)(=O)Nc2cnc3ccccc3n2)cc1	-4	63*	1	11	-2	-8	59*	23*
COc1ccc2c(c1)/C(=N/N1C(=O)c3ccccc3C1=O)C(=O)N2	·	·	·	1	·	·	·	·
CCCN1C(=O)c2ccc(C(=O)Nc3cc(C)ccc3O)cc2C1=O	7	6	-7	·	6	2	·	·
Cc1cc(=O)oc2cc3oc(=O)cc(C)c3cc12	-4	1	-7	·	-9	2	·	·
COc1ccccc1/C=C/C(C)=O	14	2	0	-4	1	10	·	·
COc1cc(C(=O)NNC2=NC(C)(C)Cc3cc(C)c(C)cc32)cc(OC)c1OC	7	-3	2	-8	3	-2	·	·
CCCNC(=O)C1(C)CCCN(Cc2ccc(C(F)(F)F)cc2)C1 (centres undefined)	·	-1	-2	·	7	5	·	·
COc1ccc(-c2[nH][nH]c(=O)c2NC(=O)c2ccccn2)cc1	·	1	2	·	5	-24	·	·
COc1ccc(C2C=C(c3ccc(Cl)cc3)Nc3nc(NC(C)=O)nn32)cc1 (centres undefined)	·	·	·	22	·	·	·	·
Fc1cccc(Cc2c(-c3ccccc3)nc3ccc(Cl)cn23)c1	·	24	-3	·	7	5	·	·
SMILES	TLR9-MyD88 inh	rCAG binder	PRMT1 FP inh	TLR4-MyD88 BLA	NOD2-RIPK2 inh	ABHD5-PLIN5 inh	rCAG bind conf	DNA CAG counter	others
CCn1nc(NS(=O)(=O)c2ccc(NC(C)=O)cc2)c2cc3cccc(C)c3nc21	3	39*	0	·	-1	0	19	4
COc1cccc(-c2coc3c(C)c4oc(=O)c(CCC(=O)O)c(C)c4cc23)c1	-3	58*	11	·	-6	12	74*	34*	dCAG dye DR=i
O=C(CSc1ccc(-c2ccccn2)nn1)Nc1ccc(F)cc1F	7	-3	0	·	-8	1	·	·
CC1(C(=O)NS(=O)(=O)c2ccc(Cl)s2)CCN1C(=O)c1ccc(C2CCCCC2)cc1 (centres undefined)	·	66*	-1	·	2	10	74*	37*
O=C(CN1CCN(S(=O)(=O)c2cc(C(F)(F)F)ccc2Cl)CC1)N1CCc2ccccc2C1	1	-1	-5	·	4	8	·	·
COc1cccc(Nc2nc(C(N)c3ccccc3)cs2)n1 (centres undefined)	·	9	4	·	-3	3	·	·
CCn1c(-c2cccs2)nc2ccccc21	0	0	0	-10	-10	-5	·	·
CC1(C(=O)NS(=O)(=O)c2cccs2)CCN1C(=O)c1ccccc1CCc1ccccc1 (centres undefined)	·	44*	-1	·	-4	-1	34	7.0*
CCn1c2ccccc2c2n[nH]c(=S)nc21	-7	0	1	·	-15	-10	·	·
O=C(c1ccco1)N1N=C(c2ccccc2O)CC1c1cccs1 (centres undefined)	-1	3	-5	·	-5	0	·	·
O=C(O)c1cccc(CSc2nc(-c3ccc(Cl)cc3)cc(C(F)(F)F)n2)c1	-7	68*	-1	6	-4	-9	71*	33*	dCAG dye DR=i
Cc1nc(S(=O)(=O)N2CCN(C3c4ccccc4-c4ccccc43)CC2)cn1C	·	-2	-2	·	8	2	·	·
Cc1ccccc1N1CCN(C(=O)COc2cc(=O)n(C)c3ccccc23)CC1	·	-1	-2	·	·	·	·	·
COc1ccc([C@@H]2CC=C(C(=O)O)[C@H](c3ccc(C)cc3)N2S(=O)(=O)c2ccccc2C)cc1	-7	66*	-1	·	-6	-6	63*	26*
Cc1ccc(S(=O)(=O)N/N=C2/CC(c3ccccc3)Oc3ccccc32)cc1[N+](=O)[O-] (centres undefined)	7	42*	10	3	-1	-12	76*	37*
CC(C)c1cc(C(=O)O)c2ccccc2n1	7	40*	5	·	-5	2	-1	-1
CCOc1ncccc1C(=O)OCC(=O)N(CC(C)C)C1CCS(=O)(=O)C1 (centres undefined)	4	-3	5	13	-3	-1	·	·

Screening results deposited in PubChem by The Scripps Research Institute Molecular Screening Center.
